Assay results as given in PubChem BioAssay (EPA / NIEHS).
Results filed as inconclusive are left out. The source made the active and inactive calls. The calls were made as follows, unless noted: active = hit-call score of the fitted dose curve at least 0.9, where 1 is the maximum; inactive = score below 0.9.

Experiments:
[1] = biological target: Oxysterols receptor LXR-alpha (Homo sapiens) (UniProt Q13133); test: ATG_LXRa_TRANS: Attagene TRANS-FACTORIAL HepG2 Assay for human Liver X Receptor alpha (LXRa) (AID 2282980; active = hit-call score of the fitted dose curve at least 0.9, where 1 is the maximum); conditions: HepG2 Attagene TRANS reporter, LXRa transactivation
Summary of the method: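 HepG2 cells were transiently transfected with multiplexed reporter units driven by chimeric LXRa–GAL4 fusion proteins, then dosed for 24 h. Reporter mRNA was quantified by RT-PCR, fluorescent labelling and capillary electrophoresis; gain of signal fitted against DMSO baseline.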

[2] = biological target: Oxysterols receptor LXR-beta (Homo sapiens) (UniProt P55055); test: ATG_LXRb_TRANS: Attagene TRANS-FACTORIAL HepG2 Assay for human Liver X Receptor beta (LXRb) (AID 2282981; active = hit-call score of the fitted dose curve at least 0.9, where 1 is the maximum); conditions: HepG2 Attagene TRANS GAL4-LXRb reporter, mRNA
Summary of the method: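 Transient transfection HepG2 (multiplexed RTUs, GAL4-UAS); NR-Gal4 chimera; 24 h exposure; RNA → RT-PCR → 6-FAM primer extension → HpaI → CE; increase vs DMSO.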

[3] = ATG_M_06_TRANS: Attagene TRANS-FACTORIAL HepG2 Assay for M06 Transcription Factor (Internal Marker) (AID 2282983; active = hit-call score of the fitted dose curve at least 0.9, where 1 is the maximum;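 also: reporter transcript level by RT-PCR then capillary electrophoresis fluorescence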); conditions: HepG2 Attagene TRANS M06 internal marker reporter
Summary of the method: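 HepG2 cells transiently transfected with multiplexed GAL4-UAS reporter transcription units; after 24 h compound exposure, reporter mRNA measured by RT-PCR, FAM-labelled primer extension, HpaI digestion and capillary electrophoresis. Gain-of-signal fitted versus DMSO baseline; background control readout.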

[4] = ATG_M_32_TRANS: Attagene TRANS-FACTORIAL HepG2 Assay for M32 Transcription Factor (Internal Marker) (AID 2282984; active = hit-call score of the fitted dose curve at least 0.9, where 1 is the maximum); conditions: HepG2 Attagene TRANS M32 internal marker reporter
Summary of the method: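 Measures reporter mRNA induction in human HepG2 liver cells after 24 h chemical treatment. Transcripts from transiently transfected GAL4-UAS reporter units are amplified, fluorescently labelled and sized by capillary electrophoresis; gain of signal relative to DMSO.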

[5] = biological target: Nuclear receptor subfamily 4 group A member 2 (Homo sapiens) (UniProt P43354); test: ATG_NURR1_TRANS: Attagene TRANS-FACTORIAL HepG2 Assay for human Nuclear Receptor Related Protein 1 (NURR1) (AID 2282985; active = hit-call score of the fitted dose curve at least 0.9, where 1 is the maximum); conditions: HepG2 Attagene TRANS reporter, mRNA readout
Summary of the method: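 Transient transfection of HepG2, human liver cells, with multiple GAL4-UAS reporter transcription units. Cells dosed 24 h, RNA isolated, reverse-transcribed, PCR-amplified, FAM-labelled, HpaI-digested, sized by capillary electrophoresis. DMSO served as negative control.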

[6] = biological target: Transcriptional activator Myb (Homo sapiens) (UniProt P10242); test: ATG_Myb_CIS: Attagene CIS-FACTORIAL HepG2 Assay for human Myeloblastosis (Myb) Proto-Oncogene Transcription Factor (AID 2282986); conditions: HepG2 Attagene CIS-FACTORIAL Myb reporter transcription; actives raise or lower the signal
Summary of the method: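 Endogenous transcription factor activity at a Myb-responsive cis element is reported in human liver HepG2 cells after 24 h chemical treatment. Reporter mRNA is detected by RT-PCR and capillary electrophoresis fluorescence, with DMSO as baseline.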

[7] = biological target: Nuclear respiratory factor 1 (Homo sapiens) (UniProt Q16656); test: ATG_NRF1_CIS: Attagene CIS-FACTORIAL HepG2 Assay for human Nuclear Respiratory Factor 1 (NRF1) Orphan Gene (AID 2282987); conditions: HepG2 NRF1 cis-element reporter, Attagene multiplex; actives raise or lower the signal
Summary of the method: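 Human hepatoma HepG2 cells carrying transfected promoter-regulated reporter units were incubated with test chemicals for 24 h. Reporter transcripts were measured by RT-PCR plus capillary electrophoresis, and endpoints derived by bidirectional fitting with DMSO as baseline.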

[8] = ATG_NFI_CIS: Attagene CIS-FACTORIAL HepG2 Assay for human Nuclear Factor I (NFI) (AID 2282989); conditions: HepG2 cis-regulatory reporter, NFI response element transcription; actives raise or lower the signal
Summary of the method: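 HepG2 cells transiently transfected with cis-element-driven multiplexed reporter transcription units, dosed for 24 h. Reporter mRNA quantified by RT-PCR, fluorescent labelling, HpaI digestion and capillary electrophoresis; bidirectional fit versus DMSO baseline.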

[9] = biological target: Myc proto-oncogene protein (Homo sapiens) (UniProt P01106); test: ATG_Myc_CIS: Attagene CIS-FACTORIAL HepG2 Assay for human Myelocytomatosis (Myc) Proto-Oncogene Transcription Factor (AID 2282990); conditions: HepG2, Attagene cis-reporter transcription factor activity; actives raise or lower the signal
Summary of the method: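 Cells of the HepG2 human liver line bear multiple cis-driven reporter transcription units. Reporter mRNA after 24 h exposure is reverse-transcribed, amplified, labelled and resolved by capillary electrophoresis, with gain- or loss-of-signal fitting relative to DMSO.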

[10] = ATG_NF_kB_CIS: Attagene CIS-FACTORIAL HepG2 Assay for human Nuclear Factor Kappa B (NF-kB) (AID 2282991); conditions: HepG2 Attagene cis-factorial NF-kB reporter mRNA; actives raise or lower the signal
Summary of the method: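 Multiplexed cis-reporter assay in transiently transfected HepG2. 24 h treatment; RNA isolated, RT-PCR, labelled fragments resolved by CE. DMSO baseline.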

[11] = ATG_NRF2_ARE_CIS: Attagene CIS-FACTORIAL HepG2 Assay for human Nuclear Factor Erythroid 2 Related Factor 2 (NFR2) response to Antioxidant Response Elements (ARE) (AID 2282992); conditions: HepG2 Attagene ARE/NRF2 reporter, transcription factor activity; actives raise or lower the signal;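 as to AC50: reporter mRNA level measured by RT-PCR and capillary electrophoresis fluorescence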
Summary of the method: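 Cis-factorial assay: transfected HepG2 reporter library, 24 h dosing, mRNA readout via RT-PCR/CE; DMSO-referenced bidirectional analysis.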

[12] = biological target: Cellular tumor antigen p53 (Homo sapiens) (UniProt P04637); test: ATG_p53_CIS: Attagene CIS-FACTORIAL HepG2 Assay for human p53 Transcription Factor (AID 2282994); conditions: HepG2 p53 cis-element reporter, Attagene mRNA; actives raise or lower the signal
Summary of the method: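 Using HepG2 hepatoma cells carrying cis-acting multiplexed reporters, mRNA induction is detected after a 24 h exposure. Gain- and loss-of-signal responses are fitted relative to DMSO-treated cells.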

[13] = BSK_3C_TissueFactor: BioMAP Diversity Plus: 3C Assay for Tissue Factor Biomarker Activity (AID 2282997); conditions: BioMAP 3C HUVEC, tissue factor biomarker readout; actives raise or lower the signal
Summary of the method: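 Primary human umbilical vein endothelial cells in the 3C system were exposed to test chemical for 24 h, then Tissue Factor measured by ELISA. Activity was fitted bidirectionally against DMSO as negative control and baseline.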

[14] = BSK_3C_uPAR: BioMAP Diversity Plus: 3C Assay for Urokinase-type plasminogen activator receptor (uPAR) Biomarker Activity (AID 2282998); conditions: BioMAP 3C HUVEC, uPAR biomarker ELISA; actives raise or lower the signal
Summary of the method: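 Human umbilical vein endothelial primary cells were exposed to test chemical for 24 h. Cell-surface uPAR was then quantified by ELISA, and responses were fitted bidirectionally against DMSO as negative control and baseline.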

[15] = BSK_3C_VCAM1: BioMAP Diversity Plus: 3C Assay for Vascular cell adhesion molecule 1 (VCAM1) Biomarker Activity (AID 2282999); conditions: BioMAP 3C HUVEC, VCAM1 ELISA, cytokine-stimulated; actives raise or lower the signal
Summary of the method: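 Endothelial cells from human umbilical vein are treated with test chemical. At 24 h, VCAM-1 is measured by ELISA, and responses in either direction are fitted relative to DMSO.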

[16] = biological target: Glucocorticoid receptor (Homo sapiens) (UniProt P04150); test: ATG_GR_TRANS: Attagene TRANS-FACTORIAL HepG2 Assay for human Glucocorticoid Receptor (GR) (AID 2282978; active = hit-call score of the fitted dose curve at least 0.9, where 1 is the maximum;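 also: activators score as hits since higher reporter transcript over DMSO is fitted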); conditions: HepG2 Attagene TRANS GR reporter, mRNA transcription
Summary of the method: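 Multiplexed TRANS reporter system, HepG2; 24 h exposure; RNA → oligo(dT) RT → reporter-specific PCR → 6-FAM primer extension → HpaI cut → CE fluorescence. Gain-of-signal vs DMSO.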

[17] = ATG_Oct_MLP_CIS: Attagene CIS-FACTORIAL HepG2 Assay for human Octamer-Binding Transcription Factor (Oct) (AID 2282993); conditions: HepG2 Attagene cis-factorial Oct reporter, mRNA; actives raise or lower the signal
Summary of the method: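 HepG2 cells transiently transfected with cis-promoter-driven multiplexed reporter transcription units, dosed for 24 h. Reporter mRNA quantified by RT-PCR, fluorescent labelling, HpaI digestion and capillary electrophoresis; bidirectional fits versus DMSO baseline.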

Chain of Nuclear respiratory factor 1 (Homo sapiens) (Q16656 whole entry, looked up): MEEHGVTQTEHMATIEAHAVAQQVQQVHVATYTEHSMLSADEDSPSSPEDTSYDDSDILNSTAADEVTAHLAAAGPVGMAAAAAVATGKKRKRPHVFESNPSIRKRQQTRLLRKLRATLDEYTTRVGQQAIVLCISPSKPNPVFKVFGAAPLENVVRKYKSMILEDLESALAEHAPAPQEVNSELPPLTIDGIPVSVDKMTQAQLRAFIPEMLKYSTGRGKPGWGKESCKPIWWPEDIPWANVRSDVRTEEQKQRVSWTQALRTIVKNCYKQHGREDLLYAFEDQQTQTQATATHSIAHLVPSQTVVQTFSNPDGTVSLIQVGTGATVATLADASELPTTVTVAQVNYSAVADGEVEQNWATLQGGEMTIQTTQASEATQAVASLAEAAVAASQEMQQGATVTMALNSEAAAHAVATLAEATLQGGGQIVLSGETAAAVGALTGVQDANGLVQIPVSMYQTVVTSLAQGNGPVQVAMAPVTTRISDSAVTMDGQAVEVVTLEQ
Chain of Oxysterols receptor LXR-alpha (Homo sapiens) (Q13133 whole entry, looked up, the tested form may be a part): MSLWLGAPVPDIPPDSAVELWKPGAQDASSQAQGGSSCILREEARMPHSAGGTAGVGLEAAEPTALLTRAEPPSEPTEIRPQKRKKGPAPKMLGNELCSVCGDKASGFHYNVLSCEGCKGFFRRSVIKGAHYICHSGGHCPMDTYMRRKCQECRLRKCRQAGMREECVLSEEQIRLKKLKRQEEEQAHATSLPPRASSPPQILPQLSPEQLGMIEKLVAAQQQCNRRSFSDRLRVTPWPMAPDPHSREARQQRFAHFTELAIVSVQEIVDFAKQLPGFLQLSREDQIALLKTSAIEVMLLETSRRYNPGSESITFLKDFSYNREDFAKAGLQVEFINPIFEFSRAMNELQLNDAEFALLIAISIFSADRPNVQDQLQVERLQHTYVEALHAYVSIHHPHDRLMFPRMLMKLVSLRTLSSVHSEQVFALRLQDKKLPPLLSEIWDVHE
Chain of Oxysterols receptor LXR-beta (Homo sapiens) (P55055 whole entry, looked up, the tested form may be a part): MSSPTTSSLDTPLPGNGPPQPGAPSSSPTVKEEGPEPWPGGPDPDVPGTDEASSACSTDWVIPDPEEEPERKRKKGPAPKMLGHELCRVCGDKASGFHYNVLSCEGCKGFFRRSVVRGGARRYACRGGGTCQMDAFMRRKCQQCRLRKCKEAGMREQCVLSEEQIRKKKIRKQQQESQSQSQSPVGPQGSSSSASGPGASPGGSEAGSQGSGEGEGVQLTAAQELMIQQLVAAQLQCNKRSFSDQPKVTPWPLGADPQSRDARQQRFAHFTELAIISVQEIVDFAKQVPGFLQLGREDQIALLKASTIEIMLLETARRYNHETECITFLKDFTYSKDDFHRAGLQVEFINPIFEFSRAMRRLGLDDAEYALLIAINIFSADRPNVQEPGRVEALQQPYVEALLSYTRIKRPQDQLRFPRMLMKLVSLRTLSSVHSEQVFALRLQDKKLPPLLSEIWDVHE
Chain of Myc proto-oncogene protein (Homo sapiens) (P01106 whole entry, looked up): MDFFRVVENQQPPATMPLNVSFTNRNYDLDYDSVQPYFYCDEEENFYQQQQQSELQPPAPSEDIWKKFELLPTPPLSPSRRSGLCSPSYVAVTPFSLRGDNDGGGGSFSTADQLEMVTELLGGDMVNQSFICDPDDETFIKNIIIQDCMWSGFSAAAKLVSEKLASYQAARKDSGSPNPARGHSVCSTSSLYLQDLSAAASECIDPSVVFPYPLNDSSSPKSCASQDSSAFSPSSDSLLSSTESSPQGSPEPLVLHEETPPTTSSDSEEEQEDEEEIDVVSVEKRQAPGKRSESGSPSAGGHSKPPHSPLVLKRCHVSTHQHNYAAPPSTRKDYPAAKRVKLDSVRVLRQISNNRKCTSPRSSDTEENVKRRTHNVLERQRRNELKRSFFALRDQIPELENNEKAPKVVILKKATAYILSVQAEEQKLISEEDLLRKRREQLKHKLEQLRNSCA
Chain of Cellular tumor antigen p53 (Homo sapiens) (P04637 whole entry, looked up): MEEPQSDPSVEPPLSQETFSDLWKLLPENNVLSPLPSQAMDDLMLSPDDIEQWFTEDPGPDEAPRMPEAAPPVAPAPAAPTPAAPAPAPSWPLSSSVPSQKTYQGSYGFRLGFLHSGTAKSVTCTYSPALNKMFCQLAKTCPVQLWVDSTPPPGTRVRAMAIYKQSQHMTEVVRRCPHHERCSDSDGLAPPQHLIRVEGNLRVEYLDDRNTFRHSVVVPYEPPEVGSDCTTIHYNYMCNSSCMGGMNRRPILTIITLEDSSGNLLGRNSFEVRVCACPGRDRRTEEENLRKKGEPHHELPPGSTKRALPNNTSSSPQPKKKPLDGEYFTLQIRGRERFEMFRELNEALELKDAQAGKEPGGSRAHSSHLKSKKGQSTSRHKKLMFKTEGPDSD
Chain of Nuclear receptor subfamily 4 group A member 2 (Homo sapiens) (P43354 whole entry, looked up, the tested form may be a part): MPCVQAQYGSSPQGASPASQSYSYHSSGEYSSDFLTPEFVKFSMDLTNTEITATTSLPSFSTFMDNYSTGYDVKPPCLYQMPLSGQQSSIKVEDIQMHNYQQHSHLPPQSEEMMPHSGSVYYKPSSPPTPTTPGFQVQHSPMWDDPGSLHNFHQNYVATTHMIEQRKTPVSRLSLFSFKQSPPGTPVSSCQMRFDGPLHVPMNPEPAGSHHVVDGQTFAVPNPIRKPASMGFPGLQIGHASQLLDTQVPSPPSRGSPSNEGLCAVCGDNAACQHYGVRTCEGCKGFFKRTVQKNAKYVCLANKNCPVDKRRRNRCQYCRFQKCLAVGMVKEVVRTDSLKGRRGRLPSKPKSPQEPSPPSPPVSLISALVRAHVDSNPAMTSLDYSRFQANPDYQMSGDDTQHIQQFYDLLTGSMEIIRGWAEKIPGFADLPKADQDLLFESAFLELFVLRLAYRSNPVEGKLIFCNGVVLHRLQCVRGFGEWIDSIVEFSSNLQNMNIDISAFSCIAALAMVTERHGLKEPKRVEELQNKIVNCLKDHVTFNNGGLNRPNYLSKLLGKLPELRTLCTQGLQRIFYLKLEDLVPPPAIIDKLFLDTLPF
Chain of Transcriptional activator Myb (Homo sapiens) (P10242 whole entry, looked up): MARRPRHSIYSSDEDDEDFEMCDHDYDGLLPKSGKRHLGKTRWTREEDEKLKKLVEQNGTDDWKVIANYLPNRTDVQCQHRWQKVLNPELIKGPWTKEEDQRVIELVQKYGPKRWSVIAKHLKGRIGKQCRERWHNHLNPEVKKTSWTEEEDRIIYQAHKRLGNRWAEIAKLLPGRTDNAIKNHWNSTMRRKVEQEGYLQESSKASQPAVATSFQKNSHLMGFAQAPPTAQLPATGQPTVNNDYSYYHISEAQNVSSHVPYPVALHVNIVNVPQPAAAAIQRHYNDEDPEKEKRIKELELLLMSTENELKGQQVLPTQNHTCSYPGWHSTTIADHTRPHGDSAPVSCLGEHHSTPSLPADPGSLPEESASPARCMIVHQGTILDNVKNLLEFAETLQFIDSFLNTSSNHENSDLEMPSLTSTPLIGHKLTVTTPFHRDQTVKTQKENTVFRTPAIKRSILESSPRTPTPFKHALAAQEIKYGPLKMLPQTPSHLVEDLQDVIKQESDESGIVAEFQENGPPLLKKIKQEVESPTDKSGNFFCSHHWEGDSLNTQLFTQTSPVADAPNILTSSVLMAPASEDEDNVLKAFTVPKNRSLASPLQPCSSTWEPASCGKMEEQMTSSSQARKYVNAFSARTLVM
Chain of Glucocorticoid receptor (Homo sapiens) (P04150 whole entry, looked up): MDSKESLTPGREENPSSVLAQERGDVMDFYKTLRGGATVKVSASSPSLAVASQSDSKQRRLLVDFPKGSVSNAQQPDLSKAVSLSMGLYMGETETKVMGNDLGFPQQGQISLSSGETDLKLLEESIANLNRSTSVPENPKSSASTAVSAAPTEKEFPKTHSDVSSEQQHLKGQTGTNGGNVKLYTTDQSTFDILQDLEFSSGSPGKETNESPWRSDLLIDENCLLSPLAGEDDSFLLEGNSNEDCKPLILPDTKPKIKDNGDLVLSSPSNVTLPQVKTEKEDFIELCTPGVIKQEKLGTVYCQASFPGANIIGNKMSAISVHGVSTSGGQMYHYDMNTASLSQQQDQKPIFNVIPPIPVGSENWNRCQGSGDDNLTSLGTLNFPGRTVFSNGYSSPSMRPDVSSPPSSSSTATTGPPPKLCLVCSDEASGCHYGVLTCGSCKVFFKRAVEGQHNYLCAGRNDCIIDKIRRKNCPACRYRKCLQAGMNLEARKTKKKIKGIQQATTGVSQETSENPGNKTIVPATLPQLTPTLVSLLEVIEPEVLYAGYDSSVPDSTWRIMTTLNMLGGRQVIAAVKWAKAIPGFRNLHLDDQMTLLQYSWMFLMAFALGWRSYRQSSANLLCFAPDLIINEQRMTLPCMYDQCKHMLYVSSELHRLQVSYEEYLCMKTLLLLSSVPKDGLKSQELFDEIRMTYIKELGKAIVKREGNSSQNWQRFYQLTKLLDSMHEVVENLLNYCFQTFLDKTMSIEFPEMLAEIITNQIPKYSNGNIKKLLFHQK

Row | Compound | outcome [1] | outcome [2] | outcome [3] | outcome [4] | outcome [5] | outcome [6] | outcome [7] | outcome [8] | outcome [9] | outcome [10] | outcome [11] | outcome [12] | outcome [13] | outcome [14] | outcome [15] | outcome [16] | AC50 [11] | outcome [17] | AC50 [13] | AC50 [10]
1 | COS(=O)(=O)OC | inactive | inactive | inactive | inactive | inactive | inactive | inactive | inactive | inactive | inactive | inactive | inactive | inactive | inactive | inactive | – | – | – | – | –
2 | CC(C)C(=O)OCC(C)(C)C(OC(=O)C(C)C)C(C)C (centres undefined) | inactive | inactive | – | – | inactive | inactive | inactive | inactive | inactive | inactive | inactive | inactive | inactive | inactive | inactive | – | – | – | – | –
3 | CCCCCCOC(=O)c1ccccc1C(=O)OCCCCCC | – | – | inactive | – | inactive | inactive | inactive | inactive | inactive | inactive | – | inactive | inactive | inactive | inactive | inactive | 16.2 µM (active) | – | – | –
4 | O=C(NC(=O)c1c(F)cccc1F)Nc1cc(Cl)c(OC(F)(F)C(F)F)c(Cl)c1 | inactive | – | inactive | – | – | inactive | inactive | inactive | inactive | inactive | inactive | inactive | – | inactive | inactive | – | – | inactive | 1.03 µM (active) | –
5 | N#Cc1ccc(N(CC(N)=O)CC(F)(F)F)cc1C(F)(F)F | inactive | – | – | – | – | inactive | inactive | inactive | inactive | – | – | inactive | inactive | inactive | inactive | – | 170 µM (active) | – | – | –
6 | C=CC(=O)NCNC(=O)C=C | – | inactive | inactive | – | inactive | inactive | inactive | inactive | inactive | – | – | inactive | inactive | inactive | inactive | – | 61.1 µM (active) | inactive | – | 100 µM (active)
7 | Cc1ccc(O)c(C)c1 | – | – | – | – | – | inactive | inactive | inactive | inactive | inactive | – | inactive | inactive | inactive | inactive | inactive | 7.51 µM (active) | – | – | –
